PubChem BioAssay (EPA / NIEHS)
Several values for one entry are separate records, joined by “and”; a condition that tells them apart may be missing. Equal entries are not always repeated. Some compounds were tested as several samples or in several runs, with calls that do not always agree. Activity calls are given as the source filed them. Rule for the calls: active = hit-call score of the fitted dose curve at least 0.9, where 1 is the maximum; inactive = score below 0.9.

Columns and labels:
[1] = ATG_GRE_CIS: Attagene CIS-FACTORIAL HepG2 Assay for human Glucocorticoid Response Elements (GRE) (AID 2282947); details: HepG2 GRE cis-reporter, Attagene multiplex mRNA; AC50: actives raise or lower the signal unless noted; outcome: actives raise or lower the signal unless noted
Method in brief: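 Transiently transfected HepG2 cells carrying GRE cis-reporter units (endogenous TF activity) dosed 24 h; reporter mRNA quantified by RT-PCR, 6-FAM labelling, HpaI digestion and capillary electrophoresis. Bidirectional fit versus DMSO baseline.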

[2] = ATG_ISRE_CIS: Attagene CIS-FACTORIAL HepG2 Assay for human Interferon Regulatory Factor 1 (IRF1) binding to an Interferon-Stimulated Response Element (ISRE) (AID 2282948); details: HepG2 ISRE cis-reporter (Attagene), mRNA transcription readout; actives raise or lower the signal
Method in brief: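 HepG2 cells transiently transfected with multiplexed cis-promoter reporter units; after 24 h compound exposure, reporter mRNA quantified by RT-PCR, FAM labelling, HpaI digestion and capillary electrophoresis. Bidirectional fit versus DMSO baseline.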

[3] = ATG_M_32_CIS: Attagene CIS-FACTORIAL HepG2 Assay for M32 Transcription Factor (Internal Marker) (AID 2282949); details: HepG2 Attagene cis-factorial M32 reporter, mRNA; actives raise or lower the signal;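 note: background control marker of the multiplexed CIS panel rather than a real target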
Method in brief: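 HepG2 cells transiently transfected with multiplexed cis-regulated reporter units, dosed 24 h. Reporter mRNA quantified by RT-PCR, 6-FAM labelling, HpaI digestion and capillary electrophoresis; bidirectional fit vs DMSO.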

[4] = ATG_M_06_CIS: Attagene CIS-FACTORIAL HepG2 Assay for M06 Transcription Factor (Internal Marker) (AID 2282950); details: HepG2 Attagene CIS-FACTORIAL M06 internal marker reporter; actives raise or lower the signal
Method in brief: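 Terse: HepG2, transient MRTU transfection (FuGene 6), 24 h dosing; total RNA, oligo(dT) RT, PCR, FAM label, HpaI cut, capillary electrophoresis; bidirectional fit vs DMSO baseline; background-control endpoint.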

[5] = biological target: Hypoxia-inducible factor 1-alpha (Homo sapiens) (UniProt Q16665); assay: ATG_HIF1a_CIS: Attagene CIS-FACTORIAL HepG2 Assay for human Hypoxia Inducible Factor 1 (HIF1A) (AID 2282951); details: HepG2 Attagene cis-factorial HIF1a reporter transcription; actives raise or lower the signal
Sequence of Hypoxia-inducible factor 1-alpha (Homo sapiens) (Q16665 whole entry, looked up): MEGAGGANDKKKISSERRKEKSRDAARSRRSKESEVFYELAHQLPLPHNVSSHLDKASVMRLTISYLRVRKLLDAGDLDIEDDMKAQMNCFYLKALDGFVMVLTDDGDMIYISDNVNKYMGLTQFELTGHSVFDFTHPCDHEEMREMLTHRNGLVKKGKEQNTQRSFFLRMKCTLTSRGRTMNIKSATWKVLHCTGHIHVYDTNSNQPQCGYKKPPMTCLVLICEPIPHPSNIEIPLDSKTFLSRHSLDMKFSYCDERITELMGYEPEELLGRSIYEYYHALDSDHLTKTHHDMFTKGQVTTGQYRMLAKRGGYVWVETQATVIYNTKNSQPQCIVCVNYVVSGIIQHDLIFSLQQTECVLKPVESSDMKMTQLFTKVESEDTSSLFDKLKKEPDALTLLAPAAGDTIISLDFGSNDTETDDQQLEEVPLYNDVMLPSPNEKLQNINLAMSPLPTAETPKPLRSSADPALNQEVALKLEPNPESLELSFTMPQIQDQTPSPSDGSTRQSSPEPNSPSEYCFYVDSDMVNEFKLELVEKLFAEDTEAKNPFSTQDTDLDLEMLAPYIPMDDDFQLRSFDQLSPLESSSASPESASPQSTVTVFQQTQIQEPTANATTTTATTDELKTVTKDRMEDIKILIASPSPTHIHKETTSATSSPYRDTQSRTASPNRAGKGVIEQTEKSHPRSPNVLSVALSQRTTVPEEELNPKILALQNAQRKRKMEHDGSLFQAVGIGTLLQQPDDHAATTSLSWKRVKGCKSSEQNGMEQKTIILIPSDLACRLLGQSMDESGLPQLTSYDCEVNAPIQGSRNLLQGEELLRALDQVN
Method in brief: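 Activity is fitted in both directions relative to DMSO. Reporter transcripts are read by RT-PCR, fluorescent primer extension and capillary electrophoresis after 24 h chemical treatment. The cells are HepG2 carrying transiently transfected cis-element-driven reporter units responding to endogenous factors.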

[6] = biological target: Hepatocyte nuclear factor 6 (Homo sapiens) (UniProt Q9UBC0); assay: ATG_HNF6_CIS: Attagene CIS-FACTORIAL HepG2 Assay for human Hepatocyte Nuclear Factor 6 (HNF6) (AID 2282952); details: HepG2 Attagene cis-factorial HNF6 reporter transcription; actives raise or lower the signal
Sequence of Hepatocyte nuclear factor 6 (Homo sapiens) (Q9UBC0 whole entry, looked up): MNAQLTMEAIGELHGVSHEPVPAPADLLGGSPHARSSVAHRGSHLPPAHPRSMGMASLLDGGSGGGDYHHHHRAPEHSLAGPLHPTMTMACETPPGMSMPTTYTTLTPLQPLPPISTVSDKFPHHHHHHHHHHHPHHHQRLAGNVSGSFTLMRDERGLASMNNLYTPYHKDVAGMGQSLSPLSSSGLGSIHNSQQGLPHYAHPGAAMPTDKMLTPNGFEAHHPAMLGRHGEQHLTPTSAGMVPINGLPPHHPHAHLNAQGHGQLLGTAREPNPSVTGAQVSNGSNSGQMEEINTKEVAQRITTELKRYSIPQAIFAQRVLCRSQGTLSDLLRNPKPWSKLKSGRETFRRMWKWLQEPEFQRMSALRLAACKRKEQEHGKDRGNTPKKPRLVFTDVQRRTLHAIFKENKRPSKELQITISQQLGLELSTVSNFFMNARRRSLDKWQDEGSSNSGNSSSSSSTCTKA
Method in brief: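 HepG2, transient MRTU transfection (cis promoters); 24 h chemical exposure; total RNA → oligo(dT) RT → PCR → 6-FAM labelling → HpaI cut → CE; bidirectional fit vs DMSO.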

[7] = biological target: Heat shock factor protein 1 (Homo sapiens) (UniProt Q00613); assay: ATG_HSE_CIS: Attagene CIS-FACTORIAL HepG2 Assay for human Heat Shock Transcription Factor 1 (HSE) (AID 2282953); details: HepG2 HSE cis-reporter, Attagene RNA transcription; actives raise or lower the signal
Sequence of Heat shock factor protein 1 (Homo sapiens) (Q00613 whole entry, looked up, the tested form may be a part): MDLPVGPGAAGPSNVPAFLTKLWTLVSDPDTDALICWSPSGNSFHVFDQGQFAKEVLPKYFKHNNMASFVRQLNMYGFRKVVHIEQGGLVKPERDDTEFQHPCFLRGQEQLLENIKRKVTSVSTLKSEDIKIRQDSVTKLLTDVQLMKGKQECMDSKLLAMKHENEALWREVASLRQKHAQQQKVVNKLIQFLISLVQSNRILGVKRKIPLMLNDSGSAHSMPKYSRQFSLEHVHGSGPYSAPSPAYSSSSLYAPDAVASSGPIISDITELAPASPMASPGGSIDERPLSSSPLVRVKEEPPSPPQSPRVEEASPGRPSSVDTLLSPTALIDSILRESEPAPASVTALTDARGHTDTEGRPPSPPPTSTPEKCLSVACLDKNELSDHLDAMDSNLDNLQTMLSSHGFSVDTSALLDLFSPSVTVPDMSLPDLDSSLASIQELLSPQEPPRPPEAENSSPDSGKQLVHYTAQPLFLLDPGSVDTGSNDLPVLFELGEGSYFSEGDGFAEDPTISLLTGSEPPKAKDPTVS
Method in brief: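 Read-out: fluorescence of reporter-specific RT-PCR fragments separated by capillary electrophoresis. HepG2 carrying transfected cis-element reporter units; 24 h dosing; activity fitted in both directions relative to DMSO baseline.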

[8] = ATG_MRE_CIS: Attagene CIS-FACTORIAL HepG2 Assay for human Metal Responsive Element (MRE) (AID 2282954); details: HepG2 MRE cis-reporter transcription, Attagene multiplex; actives raise or lower the signal
Method in brief: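 HepG2 cells transiently transfected with cis-element-driven reporter units; mRNA measured 24 h after dosing. Reporter transcripts quantified by RT-PCR, FAM labelling, HpaI digestion and capillary electrophoresis; bidirectional fit versus DMSO.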

[9] = ATG_PBREM_CIS: Attagene CIS-FACTORIAL HepG2 Assay for human Phenobarbital-responsive Enhancer Module (PBREM) (AID 2282955); details: HepG2 PBREM cis-reporter, Attagene multiplexed transcription; actives raise or lower the signal
Method in brief: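 Endogenous transcription factor activity was read from reporter transcripts in transiently transfected human HepG2 liver cells after 24 h dosing. RT-PCR products were fluorescently labelled, HpaI-cut and sized by capillary electrophoresis; activity fitted bidirectionally against DMSO baseline.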

[10] = biological target: Paired box protein Pax-6 (Homo sapiens) (UniProt P26367); assay: ATG_Pax6_CIS: Attagene CIS-FACTORIAL HepG2 Assay for human Paired Box 6 (PAX6) (AID 2282956); details: HepG2 CIS-FACTORIAL PAX6 reporter transcription, RNA readout; actives raise or lower the signal
Sequence of Paired box protein Pax-6 (Homo sapiens) (P26367 whole entry, looked up): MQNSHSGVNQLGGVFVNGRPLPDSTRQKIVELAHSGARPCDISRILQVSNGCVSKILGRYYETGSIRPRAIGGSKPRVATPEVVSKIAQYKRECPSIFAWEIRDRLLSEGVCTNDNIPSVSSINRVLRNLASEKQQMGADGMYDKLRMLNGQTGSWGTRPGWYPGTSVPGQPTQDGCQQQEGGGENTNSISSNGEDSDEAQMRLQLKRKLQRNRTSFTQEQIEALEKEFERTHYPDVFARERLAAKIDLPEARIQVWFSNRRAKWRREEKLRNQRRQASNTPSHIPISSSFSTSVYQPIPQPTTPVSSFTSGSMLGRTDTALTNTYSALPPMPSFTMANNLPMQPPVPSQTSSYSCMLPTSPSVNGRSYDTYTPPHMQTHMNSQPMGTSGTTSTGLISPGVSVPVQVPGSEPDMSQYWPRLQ
Method in brief: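 HepG2 cells transiently transfected with multiplexed cis-promoter reporter units (endogenous TF activity) were dosed for 24 h. Reporter mRNA was quantified by RT-PCR, 6-FAM labeling, HpaI digestion and capillary electrophoresis; bidirectional fitting versus DMSO baseline.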

Measured: AC50

O=C(Nc1ccc(Cl)c(Cl)c1)c1cc(Cl)cc(Cl)c1O
active: [2] 33.4 µM | [5] 0.378 µM | [7] 52 µM | [8] 25.8 µM | [9] 1.35 µM | [10] 30.5 µM
inactive: [1] | [3] | [4] | [6]

C/C=C/C(=O)C1=C(C)CCCC1(C)C
active: [2] 69.9 µM | [6] 65.5 µM | [7] 63.7 µM | [8] 36.5 µM | [10] 39.7 µM
inactive: all other assays above

CC(C)CCOCCC(C)C
inactive: all assays above

FC(F)(F)C1(F)C(F)(F)C(F)(F)C(F)(F)C1(F)F
inactive: all assays above

CCCCCCCCCCCC
not listed: [9]
inactive: all other assays above

Oc1c(Cl)cc(Cl)cc1Sc1cc(Cl)cc(Cl)c1O
active: [7] 18.3 µM
not listed: [8] | [10]
inactive: all other assays above

COc1cccc(O)c1
inactive: all assays above

COC(=O)C(F)(F)C(F)(F)C(F)(F)C(F)(F)C(F)(F)F
inactive: all assays above

CC1CCC(CO)CC1 (stereo not drawn)
inactive: all assays above

Oc1cccc2c(O)cccc12
inactive: all assays above

FC(OC(F)(F)C(F)(F)C(F)(F)F)C(F)(F)F (stereo not drawn)
inactive: all assays above

CC(C)(C)c1ccc(CCC=O)cc1
inactive: all assays above

Clc1ccc(Nc2nnc(Cc3ccncc3)c3ccccc23)cc1
active: [5] 15.8 µM | [6] 17.9 µM | [7] 75.2 µM | [9] 8.51 µM
inactive: [1] | [2] | [3] | [4]

Nc1ccn([C@@H]2O[C@H](CO)[C@@H](O)C2O)c(=O)n1 (stereo partly drawn)
inactive: all assays above

NNc1nc(-c2ccc([N+](=O)[O-])cc2)cs1
active: [7] 51.3 µM
inactive: all other assays above

C=CC(=O)OCCC(F)(F)C(F)(F)C(F)(F)C(F)(F)C(F)(F)C(F)(F)F
inactive: all assays above

CCCCCC(C)OC(=O)COc1ccc(Cl)c2cccnc12 (stereo not drawn)
inactive: all assays above

Nc1ccc(O)c(C(=O)O)c1
not listed: [8]
inactive: all other assays above

CCC1CO1 (stereo not drawn)
not listed: [9]
inactive: all other assays above

COc1cc([N+](=O)[O-])ccc1N
inactive: all assays above

NCc1cccc(CN)c1
active: [5] 24.4 µM
not listed: [8] | [10]
inactive: all other assays above

O=P(O)(O)CCC(F)(F)C(F)(F)C(F)(F)C(F)(F)C(F)(F)C(F)(F)C(F)(F)C(F)(F)F
inactive: all assays above

CCCCCCCCCCCCCCCCCC[N+](C)(C)Cc1ccccc1
active: [1] 79.2 µM | [2] 12.8 µM | [6] 10.1 µM | [8] 7.27 µM
inactive: all other assays above

C=Cc1ccc(O)c(OC)c1
inactive: all assays above

FC(F)(F)C(F)(F)C(F)(F)C(F)(F)I
inactive: all assays above

C[N+](C)(CCCNS(=O)(=O)CCC(F)(F)C(F)(F)C(F)(F)C(F)(F)C(F)(F)C(F)(F)F)CC(=O)[O-]
inactive: all assays above

O=C(F)C(F)(F)C(F)(F)C(F)(F)C(F)F
not listed: [8] | [10]
inactive: all other assays above

CCOC(=O)c1nc(C(Cl)(Cl)Cl)n(-c2ccc(Cl)cc2Cl)n1
active: [1] 169 µM | [2] 53.2 µM | [3] 63.9 µM | [6] 160 µM | [7] 65.8 µM | [8] 74.7 µM | [9] 100 µM
inactive: [4] | [5] | [10]

FCOC(C(F)(F)F)C(F)(F)F
not listed: [7] | [10]
inactive: all other assays above

CCCC=O
not listed: [7]
inactive: all other assays above

CCCCc1oc2ccccc2c1C(=O)c1cc(I)c(OCCN(CC)CC)c(I)c1
active: [1] 141 µM | [3] 127 µM | [4] 89.1 µM | [5] 7.78 µM | [8] 18.3 µM
inactive: [2] | [7]

CCC(C)c1ccccc1O (stereo not drawn)
not listed: [8]
inactive: all other assays above

Cc1[nH]nc2c1N=C(c1ccccc1Cl)c1cc([N+](=O)[O-])ccc1N2
active: [2] 2.9 µM
not listed: [7] | [10]
inactive: all other assays above

COc1ccc(C#N)cc1
not listed: [8]
inactive: all other assays above

COc1ccccc1NC(=O)c1cc2ccccc2cc1O
inactive: [3] | [4]
active: [1] 100 µM | [2] 82.7 µM | [5] 22.7 µM | [6] 137 µM | [9] 6.07 µM | [10] 54.8 µM

O=S(=O)(O)c1ccc2cc(O)ccc2c1
not listed: [7]
inactive: all other assays above

CCN(CCC#N)c1ccccc1
not listed: [7] | [8] | [10]
inactive: all other assays above

O=C(CC(=O)C(F)(F)C(F)(F)C(F)(F)F)c1cccs1
inactive: [1] inactive [setting not given] | [2] | [3] | [4] | [6] | [8] | [9] | [10]
active: [5] 12.8 µM and 16.5 µM | [8] 50 µM | [9] 69.7 µM

CCC(=O)C=Cc1ccc(OC)cc1
active: [2] 100 µM | [5] 62.7 µM | [6] 124 µM | [8] 65.4 µM
not listed: [7]
inactive: all other assays above

FC(F)(F)C1(F)C(F)(F)C(F)(F)C(F)(F)C(F)(C(F)(F)F)C1(F)F (stereo not drawn)
not listed: [7]
inactive: all other assays above

O=C1OC(=O)c2cc(-c3ccc4c(c3)C(=O)OC4=O)ccc21
not listed: [8]
inactive: all other assays above

Cc1ccc2ccc3ccc(C)cc3c2c1
not listed: [7]
inactive: all other assays above

CC1CCC(C(=O)O)CC1 (stereo not drawn)
not listed: [8]
inactive: all other assays above

N=C(N)c1ccc(OCCCCCOc2ccc(C(=N)N)cc2)cc1
active: [2] 57.9 µM | [5] 113 µM | [10] 101 µM
not listed: [8] | [9]
inactive: all other assays above

COC1=CC(=O)C[C@@H](C)[C@]12Oc1c(Cl)c(OC)cc(OC)c1C2=O
active: [5] 26.6 µM
not listed: [6]
inactive: all other assays above

c1cc[nH]c1
not listed: [7]
inactive: all other assays above

CC(=O)CC(C)C
not listed: [6]
inactive: all other assays above

Cc1cc(C(=C2C=CC(=Nc3ccc(S(=O)(=O)O)cc3)C=C2)c2ccc(Nc3ccc(S(=O)(=O)O)cc3)cc2)cc(S(=O)(=O)O)c1N
not listed: [7]
inactive: all other assays above
